# From PubChem
# Shown are actives, neighbours in structure and some others; about 2.4% of the full set was active somewhere.
# FEN1 inh – blocks human flap endonuclease 1; Recombinant FEN1 flap cleavage, fluorescence, 15 min; actives 0.35% (n = 390,000); AID 588795; P39748; Potency, µM (highest dose often 114 µM), most hits filed as inhibitors; also: nearly all actives have a fitted effect of over 65% in size
#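 Enzyme 10 nM, 15 min RT preincubation with compound; start with substrate 50 nM final; reads at 0 and 15 min; qHTS titration, four-parameter Hill fit.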
# Pol iota inh – DNA polymerase iota (human) inhibition; Q9UNA4; Pol iota fluorescent replication assay, 10 min; Potency, µM (series often up to 115 µM), actives largely listed as inhibitors; actives 1% (n = 390,000); AID 588590
#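 Pol iota at 10 nM preincubated 15 min with compounds at room temperature; reaction started with fluorescent substrate, 50 nM final. Fluorescence read kinetically at 0 and 10 min; buffer-only wells as negative control.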
# Pol eta inh-1 – blocks human DNA polymerase eta activity; Q9Y253; Potency, µM (titrated, usually from 114 µM), usual class: inhibitors; actives 1.2% (n = 390,000); recombinant Pol eta, fluorescent DNA replication assay; AID 588591
# Target sequence (Q9Y253 whole entry, looked up): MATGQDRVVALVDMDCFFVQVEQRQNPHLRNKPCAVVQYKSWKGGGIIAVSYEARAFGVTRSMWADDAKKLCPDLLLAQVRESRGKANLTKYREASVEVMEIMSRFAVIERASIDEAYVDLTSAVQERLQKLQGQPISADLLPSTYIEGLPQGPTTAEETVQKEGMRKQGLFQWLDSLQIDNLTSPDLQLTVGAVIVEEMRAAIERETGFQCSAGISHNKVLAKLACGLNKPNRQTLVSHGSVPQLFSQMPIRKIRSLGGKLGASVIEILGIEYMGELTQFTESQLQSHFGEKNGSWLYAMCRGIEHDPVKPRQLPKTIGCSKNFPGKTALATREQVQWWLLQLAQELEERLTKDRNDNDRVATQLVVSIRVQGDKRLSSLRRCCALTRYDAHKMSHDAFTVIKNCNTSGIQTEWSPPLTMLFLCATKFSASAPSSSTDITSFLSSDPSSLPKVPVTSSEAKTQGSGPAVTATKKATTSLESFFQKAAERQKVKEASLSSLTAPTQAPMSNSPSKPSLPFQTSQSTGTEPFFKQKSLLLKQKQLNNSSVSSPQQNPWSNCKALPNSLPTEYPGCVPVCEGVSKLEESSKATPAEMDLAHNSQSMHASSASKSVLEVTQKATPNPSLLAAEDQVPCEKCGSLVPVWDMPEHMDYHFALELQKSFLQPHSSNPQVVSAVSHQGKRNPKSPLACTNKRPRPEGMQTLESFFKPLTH
#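 Pol eta (10 nM) was preincubated with compounds for 15 min at room temperature, after which fluorescent replication substrate (50 nM final) was added to start the reaction. Fluorescence was read kinetically at 0 and 10 min.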
# PGK inhibitor – blocks T. brucei phosphoglycerate kinase; P07378; PGK/GAPDH coupled, Kinase-Glo luminescence, 60 min; Potency, µM (highest dose often 57.5 µM), actives largely listed as inhibitors; actives 0.043% (n = 380,000); also: nearly all actives have a fitted effect of over 60% in size
#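 Recombinant glycosomal PGK reaction used 1,3-bisphosphoglycerate generated in-well by GAPDH (100nM final) in 100mM TEA pH 7.6, 5mM MgCl2, 0.01% Tween-20. After 60 minutes at room temperature, ATP was read by Kinase-Glo Plus luminescence end-point.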
# Pol kappa inh-1 – DNA polymerase kappa (human) inhibition. Q9UBT6. actives 0.53% (n = 400,000). AID 588579. purified Pol kappa, fluorescent DNA synthesis assay, 10 min. Potency, µM (top dose mostly 107 µM), hits mostly inhibitors
#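 10 nM Pol kappa was preincubated with compounds for 15 min at room temperature. Reaction started with 50 nM (final) substrate. Fluorescence read kinetically at 0 and 10 min.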
# Pol beta inh – inhibitors of human DNA polymerase beta | Pol beta primer extension/strand displacement, fluorescence kinetic | Potency, µM (doses to about 114 µM), actives largely listed as inhibitors | P06746 | actives 1.3% (n = 340,000)
#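 Curves were derived by four-parameter Hill fits of normalized qHTS data. The kinetic fluorescent primer-extension read was taken at 0 and 10 min after 50 nM substrate, following a 15 min room-temperature preincubation of 10 nM enzyme with compounds.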
# POLI cherry-pick – Confirm cherry-picked inhibitors of human polymerase iota; shares compounds with Pol kappa inh-1; Pol iota primer extension, TAMRA/BHQ fluorescence; Potency, µM, hits mostly inhibitors; actives 77% (n = 1,500); AID 720496
# GALK confirm – galactokinase (human) inhibition, confirmation; shares compounds with Pol eta inh-1; purified GALK, Kinase-Glo ATP depletion luminescence; Potency, µM (series often up to 115 µM), hits mostly inhibitors; actives 70% (n = 150)
# Redox cycling – counter-screen for GALK inhibitors: redox cycling H2O2 generation; AID 2035; Phenol red-HRP H2O2 redox cycling, absorbance 600 nm; Potency, µM (titrated, usually from 115 µM), hits mostly inhibitors; shares compounds with Pol eta inh-1; actives 40% (n = 150)
# HEK293 tox – reduces HEK-293 cell viability in GALK counter-screen | actives 10% (n = 170) | AID 2547 | shares compounds with Pol eta inh-1 | HEK-293 viability, ATP luminescence (CellTiter-Glo), 24/48 h | Potency, µM (top dose mostly 46.1 µM), hits mostly inhibitors
# Pol kappa inh-2 – Pol kappa (human) inhibition, cherry-pick confirmation | shares compounds with Pol eta inh-1 | Potency, µM, actives largely listed as inhibitors | actives 76% (n = 920) | purified Pol-kappa, fluorescent strand-displacement substrate
# Pol eta inh-2 – confirmation of human DNA polymerase eta inhibitors; shares compounds with Pol eta inh-1; Pol eta primer extension, TAMRA/BHQ fluorescence, 10 min; Potency, µM, most hits filed as inhibitors; actives 64% (n = 2,600); AID 720502
# Hits are given with their value; . = inactive; ? = inconclusive; / = not tested or not shown; [ ] = remark or other dose. Calls follow the shape of the dose curve; as a rule, active = well fitted curve in the direction sought with a large enough effect; inconclusive = small, poorly fitted or top-dose-only effect, or another doubt; inactive = no such curve, though single readings can be large; an effect the other way counts as inactive or inconclusive.
SMILES,FEN1 inh,Pol iota inh,Pol eta inh-1,PGK inhibitor,Pol kappa inh-1,Pol beta inh,POLI cherry-pick,Pol eta inh-2,others
O=C(Nc1nnc(-c2ccccc2)s1)C1CCCN(C(=O)c2ccoc2)C1 (stereo unspecified),.,.,/,/,.,/,/,/,
Oc1cc2c(cc1O)[C@H]1c3ccc(O)c(O)c3OC[C@@]1(O)C2,35µM,7.9µM,14µM,?,22µM,/,38,27,Pol kappa inh-2=24
Cc1nc(S/C(=C/c2ccc(OCc3ccc(C(=O)O)cc3)cc2)C(=O)O)n[nH]1,?,4µM,20µM,.,40µM,.,12,27,
CCN(CC)c1ccc(/C=C(\C#N)C(=O)c2ccc(Br)cc2)cc1,?,?,?,.,22µM,40µM,67,43,Pol kappa inh-2=67
CC1=NOC(=O)/C1=C\c1ccc(-c2ccccc2Br)o1,39.8µM,?,20µM,.,?,22.4µM,75.2,47.8,
Cc1ccc(S(=O)(=O)OCC(=O)Nc2ccc(C(=O)O)c(O)c2)cc1,28µM,20µM,3.2µM,?,25µM,/,19,19,Pol kappa inh-2=3.4
COc1cc(/C=N/NC(=O)c2nc(C)cc(C)n2)ccc1O,.,.,.,.,.,.,/,/,
CCC(=O)Nc1nc(C)c(-c2csc(Nc3cccc(C(=O)O)c3)n2)s1,.,.,?,.,.,.,/,/,
Cc1cc(C)n2nc(C(=O)OCC(=O)c3cc(C)n(C)c3C)nc2n1,.,?,14µM,.,?,32µM,?,85,
COc1ccc(-c2onc(C)c2C)cc1S(=O)(=O)NCc1ccc(C)o1,.,.,.,.,.,.,/,/,
O=c1c(C(c2ccc(O)cc2)c2c(O)nc3n(c2=O)CCCS3)c(O)nc2n1CCCS2,.,?,13µM,.,?,.,?,76,
O=C(Nc1ccc(Cl)cc1Cl)[C@@H]1CC=C[C@@H]2CCN(Cc3ccccc3)C(=O)[C@@H]21,.,.,/,/,.,/,/,/,
Cc1ccc(CNC(=O)C(C(C)C)N2Cc3ccccc3C2=O)cc1 (stereo unspecified),.,.,.,.,.,.,/,/,
O=C(O)c1ccc(O)cc1,/,/,/,/,.,/,/,/,
Cc1ccc(S(=O)(=O)c2[nH]c(-c3ccccc3)nc2SC(C)C(=O)O)cc1 (stereo unspecified),.,.,.,.,.,.,/,/,
Cc1ccc2c(nc3s/c(=C\c4ccc(-c5ccccc5C(=O)O)o4)c(=O)n32)c1C,.,.,10µM,.,?,20µM,75,17,Pol kappa inh-2=24
Cc1ccc(-c2nn3cnnc3s2)cc1NC(=O)c1ccc(-c2cccc(Cl)c2)o1,/,/,/,/,/,/,27,76,Pol kappa inh-2=?
Cc1ccc(NC(=O)/C(C#N)=C/c2ccc(-c3ccc(Cl)c(C(=O)O)c3)o2)cc1C,.,.,.,.,?,.,/,/,
CC(=O)c1ccccc1S(=O)(=O)N1CCN(c2nc(-c3cccs3)nc3ccccc23)CC1,.,?,/,/,.,/,/,/,
C(=Nc1cccnc1)c1ccc2ccccc2n1,.,.,/,/,.,/,/,/,
O=C1OC(C(=O)O)Cc2ccccc21 (stereo unspecified),.,.,.,/,.,.,/,/,GALK confirm=.;Redox cycling=.;HEK293 tox=.
Cc1cccc2[nH]cc(/C=C3/C=Nc4ccccc43)c12,.,.,/,/,.,/,/,/,
Cc1cc(=O)oc(C)c1C(=O)NNC(=O)C1(C)CC1Br (stereo unspecified),.,.,.,.,.,.,/,/,
Cc1ccc(NC(=O)c2cnc(SCC(=O)N3CCOCC3)n(C)c2=O)cc1C,.,.,.,.,.,.,/,/,
Cn1cccc1C(=O)N1CCC[C@@]2(CCN(C(c3ccccc3)c3ccccc3)C2)C1,/,/,/,/,.,/,/,/,
SMILES,FEN1 inh,Pol iota inh,Pol eta inh-1,PGK inhibitor,Pol kappa inh-1,Pol beta inh,POLI cherry-pick,Pol eta inh-2,others
O=c1c(-c2ccc(Br)cc2)coc2c(CN3CCCCC3)c(O)ccc12,.,.,.,.,.,.,/,/,
CCOC(=O)C1=C(C)N=c2s/c(=C/c3cccc([N+](=O)[O-])c3O)c(=O)n2C1c1ccc(OC)cc1OC (stereo unspecified),.,?,50.1µM,?,.,.,75.2,75.7,
O=c1cc(-c2ccccc2)oc2cc(O)c(O)c(O)c12,35µM,?,3.2µM,.,20µM,/,?,15,
Cc1ccc(S(=O)(=O)N2[C@@H](c3ccc(Cl)cc3)C(C(=O)O)=CC[C@H]2c2ccc(C(C)C)cc2)cc1,.,.,?,.,.,/,60,85,Pol kappa inh-2=42
CCN(C(=O)Cn1c(=O)n(CCCS(=O)(=O)C2CCCCC2)c(=O)c2ccccc21)c1cccc(C)c1,.,.,.,.,.,.,/,/,
COc1cccc(-c2nc(-c3ccc(NC(=O)c4ccncc4)cc3)no2)c1,?,?,35µM,.,.,14µM,11,11,
COc1ccc2cc(C(N)=O)c(=Nc3ccc(C)cc3)oc2c1,.,.,.,.,.,.,/,/,GALK confirm=.;Redox cycling=.;HEK293 tox=?
Cc1cccc(C(=O)Oc2ccc(/C=N/NC(=O)c3cc(O)cc(O)c3)cc2)c1,?,18µM,7.9µM,?,50µM,7.1µM,67,34,Pol kappa inh-2=15
Cc1cc(/C=N/Nc2ccc([N+](=O)[O-])cn2)c(C)n1-c1ccc(C(=O)O)cc1,?,18µM,18µM,.,79µM,?,?,67,
O=C(/C=C/c1ccc(Br)cc1)NC(=S)Nc1ccc(S(=O)(=O)Nc2nccs2)cc1,.,.,?,.,.,?,15,17,
Nc1ccc(NC(=O)c2ccc(C(=O)Nc3ccc(N)cc3)cc2)cc1,.,.,.,.,.,?,/,/,
COc1ccc(N=Nc2cc(OC)c(N)cc2OC)cc1,.,?,.,.,.,/,/,/,
O=C(Nc1cc2c(oc1=O)CCCC2=O)c1ccc(Cl)cc1,56µM,.,11µM,?,18µM,3.5µM,15,8.5,
